# Values joined by “and” are separate entries in the source; they are usually repeats but may differ in a detail not shown here. Equal values may be shown once. Results filed as inconclusive are left out. Where a call stands in place of a potency, no number is given. Where a structure was tested more than once in an assay, its records may differ in their call. Active and inactive are the calls of the source. Unless noted, calls follow the shape of the full dose curve.
# Tests used:
# [1] = Nuclear factor erythroid 2-related factor 2/antioxidant responsive element (Nrf2/ARE) small molecule agonists: qHTS cell viability counter screen in human keratinocytes (AID 1919968; active = well fitted curve in the direction sought with a large enough effect in the repeat runs; an effect the other way counts as inactive or inconclusive; also: nearly all actives have a fitted effect of over 55% in size; also: potency is read from the fitted curve at half-maximal effect)
# In short: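 Viability counter-screen: KeratinoSens reporter cells, DMSO-delivered compounds, 23 h at 37 C, CellTiter-Fluor fluorescence.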
# [2] = Nuclear factor erythroid 2-related factor 2/antioxidant responsive element (Nrf2/ARE) small molecule agonists: luciferase reporter gene qHTS assay in human keratinocytes (AID 1919969); also: nearly all actives have a fitted effect of over 35% in size; also: potency is read from the fitted curve at half-maximal effect
# [3] = molecular target: Gonadotropin-releasing hormone receptor (Homo sapiens) (UniProt P30968); assay: Human gonadotropin-releasing hormone receptor (GnRHR) small molecule agonists, calcium flux assay in GnRHR-HEK293 cells (AID 1920063); also: nearly all actives have a fitted effect of over 35% in size
# Chain of Gonadotropin-releasing hormone receptor (Homo sapiens) (P30968 whole entry, looked up): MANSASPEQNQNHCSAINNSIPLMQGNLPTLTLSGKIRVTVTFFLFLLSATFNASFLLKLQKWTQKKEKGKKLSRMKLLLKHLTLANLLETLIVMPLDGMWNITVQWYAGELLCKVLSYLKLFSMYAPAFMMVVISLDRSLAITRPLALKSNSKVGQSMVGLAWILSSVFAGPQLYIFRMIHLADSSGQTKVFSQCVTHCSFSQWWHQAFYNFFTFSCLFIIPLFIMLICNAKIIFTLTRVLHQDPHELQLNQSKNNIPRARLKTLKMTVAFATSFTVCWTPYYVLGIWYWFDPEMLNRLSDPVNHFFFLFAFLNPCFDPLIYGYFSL
# In short: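 Tox21-format agonist screen using human GnRHR-expressing HEK293 cells and a fluorescent calcium dye; kinetic 3-min fluorescence reading after compound addition, 15-point concentration series run in triplicate.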
# [4] = molecular target: KiSS-1 receptor (Homo sapiens) (UniProt Q969F8); assay: Human kisspeptin (KISS1R) small molecule agonists, calcium flux assay in KISS1R-HEK293 cells (AID 1920064; active = well fitted curve in the direction sought with a large enough effect in the repeat runs; an effect the other way counts as inactive or inconclusive)
# Chain of KiSS-1 receptor (Homo sapiens) (Q969F8 whole entry, looked up): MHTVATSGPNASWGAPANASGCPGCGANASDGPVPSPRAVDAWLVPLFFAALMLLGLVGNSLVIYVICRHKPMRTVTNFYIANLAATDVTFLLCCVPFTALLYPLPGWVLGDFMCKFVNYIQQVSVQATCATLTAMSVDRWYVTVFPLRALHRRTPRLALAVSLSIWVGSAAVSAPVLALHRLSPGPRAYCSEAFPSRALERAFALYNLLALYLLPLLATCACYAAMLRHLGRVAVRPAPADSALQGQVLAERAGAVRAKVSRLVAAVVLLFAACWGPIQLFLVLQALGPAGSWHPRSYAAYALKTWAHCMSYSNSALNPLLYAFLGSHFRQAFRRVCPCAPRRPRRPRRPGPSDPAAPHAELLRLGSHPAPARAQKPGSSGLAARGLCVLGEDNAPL
# In short: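 Intracellular calcium mobilization in KISS1R-HEK293 cells was recorded by fluorescence (Ex/Em 480/540) for 3 min following compound addition to cells pre-loaded 1 h with calcium dye.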
# [5] = G protein-coupled receptor (GPCR) small molecule agonists, calcium flux assay: HEK293 wild type cell line counter screen (AID 1920065)
# In short: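 In this agonist-mode screen, ATP is the positive control and DMSO the vehicle. Cells grow 18 h before a 1 h dye incubation at 37 C; signal is taken at Ex/Em 480/540 over 3 min.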
# [6] = p53 small molecule agonists, cell-based qHTS assay with human liver microsomes (AID 1963577)
# In short: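 Compounds act here after metabolic activation: human liver microsomes and NADPH, both at 0.5 mg/mL final, were co-added to p53RE-bla cells. Incubation ran 16 h at 37 C, followed by LiveBLAzer detection.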
# [7] = p53 small molecule agonists, cell-based qHTS assay with rat liver microsomes (AID 1963578)
# In short: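 Read-out is beta-lactamase reporter fluorescence (LiveBLAzer, 2 h, room temperature, dark) in p53RE-bla cells treated 16 h at 37 C with compound, rat liver microsomes and NADPH, both 0.5 mg/mL final.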
# [8] = p53 small molecule agonists, cell-based qHTS assay with human liver microsomes: qHTS cell viability counter screen (AID 1963579); also: nearly all actives have a fitted effect of over 45% in size; also: potency is read from the fitted curve at half-maximal effect
# In short: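 Cells carrying the p53 response-element beta-lactamase reporter are treated for 16 h at 37 C with test compounds in the presence of human liver microsomes and NADPH (both 0.5 mg/mL final); ATP-based CellTiter-Glo luminescence then reports viability.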
# [9] = p53 small molecule agonists, cell-based qHTS assay: qHTS cell viability counter screen (AID 1963581); also: nearly all actives have a fitted effect of over 45% in size
# In short: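 Compounds are pinned onto HCT-116 p53RE-bla cells and left 16 h at 37 C. Following the reporter FRET read, ATP is quantified by CellTiter-Glo luminescence after 30 min at room temperature.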
# [10] = p53 small molecule agonists, cell-based qHTS assay (AID 1963582; active = well fitted activation curve with a large enough effect in the signal ratio in the repeat runs, not every such curve was filed as active; the % refers to the signal ratio)
# In short: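 Agonist activity was scored from beta-lactamase FRET fluorescence in p53RE-bla cells treated 16 h at 37 C with compounds in DMSO, substrate incubation being 2 h at room temperature.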
# [11] = molecular target: 5-hydroxytryptamine receptor 2A (Homo sapiens) (UniProt P28223); assay: 5-hydroxytryptamine receptor 2A (HTR2A) small molecule antagonists, cell-based qHTS assay (AID 1963586); also: nearly all actives have a fitted effect of over 45% in size
# Chain of 5-hydroxytryptamine receptor 2A (Homo sapiens) (P28223 whole entry, looked up): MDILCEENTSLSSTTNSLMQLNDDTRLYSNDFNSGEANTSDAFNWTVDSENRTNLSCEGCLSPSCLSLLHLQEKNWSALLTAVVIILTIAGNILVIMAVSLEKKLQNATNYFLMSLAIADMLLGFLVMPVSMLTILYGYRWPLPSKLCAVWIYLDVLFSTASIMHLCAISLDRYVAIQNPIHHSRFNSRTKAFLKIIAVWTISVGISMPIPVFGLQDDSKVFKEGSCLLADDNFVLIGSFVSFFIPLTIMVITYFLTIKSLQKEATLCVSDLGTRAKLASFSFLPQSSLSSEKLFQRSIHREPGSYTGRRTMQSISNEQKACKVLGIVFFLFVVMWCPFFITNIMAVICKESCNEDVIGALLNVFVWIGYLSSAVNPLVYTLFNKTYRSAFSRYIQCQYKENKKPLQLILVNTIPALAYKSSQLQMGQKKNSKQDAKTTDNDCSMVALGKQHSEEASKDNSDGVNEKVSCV
# In short: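 Antagonist-mode intracellular calcium assay: DOI (4 nM) added after 5 min compound pre-incubation at room temperature to dye-loaded HTR2A-CHO cells. Fluorescence followed for 3 min, sampled every second.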
# [12] = molecular target: 5-hydroxytryptamine receptor 2A (Homo sapiens) (UniProt P28223); assay: 5-hydroxytryptamine receptor 2A (HTR2A) small molecule agonists, cell-based qHTS assay (AID 1963587); also: nearly all actives have a fitted effect of over 30% in size
# In short: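 Kinetic calcium-flux fluorescence (2 min, 1 sec intervals) after compound addition in agonist mode. HTR2A-CHO cells were cultured 18 h, then dye-loaded 1 h at 37 C.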
# [13] = molecular target: Muscarinic acetylcholine receptor M1 (Homo sapiens) (UniProt P11229); assay: Cholinergic receptor muscarinic 1 (CHRM1) small molecule antagonists, cell-based qHTS assay (AID 1963588); also: nearly all actives have a fitted effect of over 40% in size; also: potency is read from the fitted curve at half-maximal effect
# Chain of Muscarinic acetylcholine receptor M1 (Homo sapiens) (P11229 whole entry, looked up): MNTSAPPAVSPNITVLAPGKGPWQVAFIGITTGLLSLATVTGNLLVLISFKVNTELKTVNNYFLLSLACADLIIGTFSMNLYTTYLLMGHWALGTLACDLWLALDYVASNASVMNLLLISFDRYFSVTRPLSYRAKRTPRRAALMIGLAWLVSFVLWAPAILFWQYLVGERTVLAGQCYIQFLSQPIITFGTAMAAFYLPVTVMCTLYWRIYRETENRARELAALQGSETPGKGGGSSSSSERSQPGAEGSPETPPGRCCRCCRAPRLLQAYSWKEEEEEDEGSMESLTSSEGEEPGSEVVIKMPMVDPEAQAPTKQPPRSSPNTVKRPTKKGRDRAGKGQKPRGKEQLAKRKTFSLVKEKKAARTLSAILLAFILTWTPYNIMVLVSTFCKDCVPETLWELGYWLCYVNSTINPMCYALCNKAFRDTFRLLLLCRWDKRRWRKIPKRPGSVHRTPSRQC
# In short: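 CHRM1-CHO calcium-flux assay, antagonist mode. Cells were seeded 18 h, dye-loaded 1 h at 37 C and given compound for 5 min at RT, then acetylcholine was added at 50nM. FDSS fluorescence was read 3 min; 15 concentrations, three runs.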
# [14] = cAMP Responsive Elements (CRE) small molecule agonists, cell-based qHTS assay (AID 1963590)
# In short: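 FRET-based beta-lactamase readout (LiveBLAzer B/G, 2 h RT) quantified CRE activation in HEK 293T CRE-bla cells after 3 h treatment with DMSO-dissolved compounds.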
# [15] = cAMP Responsive Elements (CRE) small molecule antagonists, cell-based qHTS assay (AID 1963591; active = well fitted inhibition curve with a large enough effect in the signal ratio in the repeat runs, not every such curve was filed as active; the % refers to the signal ratio)
# In short: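 qHTS in CRE-bla HEK 293T cells: compound in DMSO, then 0.25 uM NKH477 (final), 3 h at 37 °C/5% CO2; beta-lactamase FRET read-out after 2 h substrate incubation.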
# [16] = molecular target: Beta-2 adrenergic receptor (Homo sapiens) (UniProt P07550); assay: Adrenergic beta2 receptor (ADRB2) small molecule antagonists, cell-based qHTS assay (AID 1963592); also: series mostly up to about 92 µM; nearly all actives have a fitted effect of over 50% in size
# Chain of Beta-2 adrenergic receptor (Homo sapiens) (P07550 whole entry, looked up): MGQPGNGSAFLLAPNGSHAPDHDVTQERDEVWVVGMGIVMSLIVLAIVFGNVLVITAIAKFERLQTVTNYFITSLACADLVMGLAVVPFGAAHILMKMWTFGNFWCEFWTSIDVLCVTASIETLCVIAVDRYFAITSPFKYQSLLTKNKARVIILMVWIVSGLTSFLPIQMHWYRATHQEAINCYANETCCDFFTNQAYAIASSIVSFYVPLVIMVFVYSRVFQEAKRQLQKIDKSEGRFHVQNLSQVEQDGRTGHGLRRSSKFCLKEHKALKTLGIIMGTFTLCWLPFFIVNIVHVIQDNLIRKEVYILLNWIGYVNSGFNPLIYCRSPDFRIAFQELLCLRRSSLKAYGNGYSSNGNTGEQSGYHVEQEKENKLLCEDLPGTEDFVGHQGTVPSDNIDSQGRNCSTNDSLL
# In short: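 Cells (CHO, stable ADRB2 overexpression) incubated 18-20hr at 37C; compounds added from DMSO; agonist mix (1nM isoproterenol, 100uM IBMX, 25uM Ro-20-1724) added; 0.5hr RT; d2-cAMP and anti-cAMP-cryptate added; 1hr RT; 665/615 nm read.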
# [17] = molecular target: D(2) dopamine receptor (Homo sapiens) (UniProt P14416); assay: Dopamine D2 receptor (DRD2) small molecule agonists, cell-based qHTS assay (AID 1963594); also: nearly all actives have a fitted effect of over 35% in size
# Chain of D(2) dopamine receptor (Homo sapiens) (P14416 whole entry, looked up): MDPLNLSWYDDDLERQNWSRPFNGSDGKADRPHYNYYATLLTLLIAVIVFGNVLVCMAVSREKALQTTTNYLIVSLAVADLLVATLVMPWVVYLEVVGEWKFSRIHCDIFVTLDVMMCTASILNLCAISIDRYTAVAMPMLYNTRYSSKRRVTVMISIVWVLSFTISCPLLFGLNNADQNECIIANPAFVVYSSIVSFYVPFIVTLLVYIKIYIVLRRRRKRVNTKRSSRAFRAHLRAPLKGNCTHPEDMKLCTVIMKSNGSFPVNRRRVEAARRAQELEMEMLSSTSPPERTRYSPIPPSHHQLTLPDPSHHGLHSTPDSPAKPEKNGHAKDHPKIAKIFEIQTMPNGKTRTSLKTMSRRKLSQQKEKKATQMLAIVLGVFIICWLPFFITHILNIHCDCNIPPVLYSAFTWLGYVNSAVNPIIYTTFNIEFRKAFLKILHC
# In short: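 cAMP accumulation in DRD2-HEK293 cells measured by HTRF after 1 h detection; compounds added 10 min before NKH477 (200nM […]) forskolin-analogue stimulation, 30 min at room temperature, with Ro20-1724 present at 0.1 mM final.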
# [18] = molecular target: D(2) dopamine receptor (Homo sapiens) (UniProt P14416); assay: Dopamine D2 receptor (DRD2) small molecule antagonists, cell-based qHTS assay (AID 1963595; active = well fitted inhibition curve with a large enough effect in the signal ratio in the repeat runs, with a control signal flat; the % refers to the signal ratio)
# In short: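 In this cell-based antagonist screen, compounds act for 10 min at room temperature before a 30 min challenge with 12 nM quinpirole and 200 nM NKH477. cAMP is quantified by HTRF competition in DRD2-HEK293 cells containing 0.1 mM Ro20-1724.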
# [19] = p53 small molecule agonists, cell-based qHTS assay with rat liver microsomes: qHTS cell viability counter screen (AID 1963580); also: nearly all actives have a fitted effect of over 45% in size
# In short: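 HCT-116 p53RE-bla, 4,000 cells/well, 5 h pre-incubation; cpd + rat liver microsomes 0.5 mg/mL + NADPH 0.5 mg/mL (final); 16 h, 37 C; CellTiter-Glo, 30 min RT; luminescence.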
# [20] = molecular target: Muscarinic acetylcholine receptor M1 (Homo sapiens) (UniProt P11229); assay: Cholinergic receptor muscarinic 1 (CHRM1) small molecule agonists, cell-based qHTS assay (AID 1963589); also: nearly all actives have a fitted effect of over 35% in size
# In short: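 Stable CHRM1-CHO cells (human receptor) were incubated 18 h, dye-loaded for 1 h at 37 C and exposed to test compounds for agonist activity, with calcium-dependent fluorescence followed kinetically.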
SMILES,Potency [1],Potency [2],Potency [3],Potency [4],Potency [5],Potency [6],Potency [7],Potency [8],Potency [9],Potency [10],Potency [11],Potency [12],Potency [13],Potency [14],Potency [15],Potency [16],Potency [17],Potency [18],Potency [19],Potency [20]
FC(Cl)(Cl)Cl,inactive,inactive,inactive,inactive,inactive,inactive,inactive,inactive,inactive,inactive,inactive,inactive,inactive,inactive,inactive,inactive,inactive,inactive,–,–
CC(C)CCON=O,inactive,inactive,inactive,inactive,inactive,inactive,inactive,–,inactive,inactive,inactive,inactive,inactive,–,inactive,inactive,inactive,inactive,inactive,inactive
C1CN2CCC1CC2,inactive,inactive,inactive,inactive,inactive,inactive,inactive,–,inactive,inactive,inactive,inactive,–,inactive,inactive,inactive,inactive,inactive,inactive,inactive
Cc1ccc(N)c(N)c1,inactive,4.87 µM (active) and 68.6 µM (active),inactive,inactive,inactive,inactive,inactive,–,inactive,inactive,inactive,inactive,–,inactive,inactive,inactive,inactive,inactive,inactive,–
CC(C)CC(C)(c1ccc(O)cc1)c1ccc(O)cc1,27.4 µM (active) and 38.6 µM (active),inactive,inactive,inactive,inactive,inactive,inactive,inactive and 36.3 µM (active),inactive,inactive,–,inactive,inactive,–,–,–,inactive,–,–,inactive
C=CC(=O)OCCO,inactive,inactive,inactive,inactive,inactive,inactive,inactive,inactive,inactive,inactive,inactive,inactive,–,inactive,inactive,inactive,inactive,inactive,–,inactive
c1ccc(CN2CCNCC2)cc1,inactive,inactive,inactive,inactive,inactive,inactive,inactive,–,inactive,inactive,inactive,inactive,inactive,inactive,inactive,inactive,inactive,inactive,inactive,inactive
[CH3][Sn]([Cl])([Cl])[Cl],inactive,inactive,inactive,inactive,inactive,inactive,inactive,inactive,inactive,inactive,inactive,–,inactive,inactive,inactive,inactive,inactive,inactive,–,inactive
O=C(O)COc1ccc(Cl)cc1Cl,inactive,inactive,inactive,inactive,inactive,inactive,inactive,inactive,inactive,inactive,inactive,inactive,inactive,–,inactive,–,inactive,inactive,–,inactive
CC(=O)C(Cl)Cl,inactive,inactive,inactive,inactive,inactive,inactive,inactive,inactive,inactive,–,inactive,inactive,–,inactive,inactive,inactive,inactive,inactive,–,–
CCCCOCC1CO1 (stereo not drawn),inactive,inactive,inactive,inactive,inactive,inactive,inactive,inactive,inactive,inactive,inactive,inactive,inactive,inactive,–,inactive,inactive,inactive,–,inactive
CCCN(CCC)c1c([N+](=O)[O-])cc(C(C)C)cc1[N+](=O)[O-],inactive,9.48 µM (active) and 15.4 µM (active),inactive,inactive,inactive,inactive,inactive,–,inactive,inactive,inactive,inactive,inactive,inactive,inactive,inactive,inactive,inactive,inactive,inactive
C[Si](Cn1cncn1)(c1ccc(F)cc1)c1ccc(F)cc1,inactive,inactive,inactive,inactive,inactive,inactive,inactive,–,inactive,–,inactive,inactive,42.1 µM (active),–,inactive,inactive,inactive,inactive,inactive,inactive
C[C@H]1CCCC(=O)CCC/C=C/c2cc(O)cc(O)c2C(=O)O1,58.9 µM (active) and inactive,inactive,inactive,inactive,inactive,inactive,inactive,inactive,inactive,–,inactive,inactive,–,inactive,–,inactive,inactive,inactive,–,inactive
